Screening data: PubChem BioAssay, several laboratories
rCAG binder: binders of r(CAG) RNA repeats, primary screen, biochemical, fluorescence. r(CAG) RNA repeat, TO-PRO-1 dye displacement fluorescence. actives 1.3% (n = 370,000). inhibition, % at 3 µM;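 active = inhibition above the plate cutoff, the mean of all test compounds on that plate plus 3 SD, cut at about 35% in these data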;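 note: higher means more dye released from RNA so lower well fluorescence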
FAS-TE inh: FAS thioesterase domain inhibitors, primary screen, biochemical, fluorescence intensity, uHTS; Fatty acid synthase (Homo sapiens), P49327; recombinant FAS-TE, OMFH fluorogenic substrate, fluorescence endpoint; inhibition, % at 15 µM; actives 0.67% (n = 360,000); AID 602261, 2012;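 active = compounds whose normalised, plate-corrected inhibition of enzyme fluorescence in the single-dose primary screen is 50% or more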
GRIN3A LBD mod: binders of NR3A ligand-binding domain, primary screen, biophysical, differential scanning fluorimetry, uHTS. NR3A LBD differential scanning fluorimetry, Tm shift; 0% = protein alone, 100% = glycine-bound protein. Tm shift relative to glycine control, % at 25 µM. actives 2.5% (n = 340,000);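 active = melting temperature shift of at least 10% of the positive control shift, at one fixed dose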
MPTP inh: mitochondrial permeability transition pore inhibitors, primary screen, biochemical, isolated mouse mitochondria, absorbance. inhibition, % at 10 µM. Ca2+ swelling absorbance, 30 min. actives 1.4% (n = 360,000). AID 602449, 2012;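 active = inhibition of 50% or more, scaled per plate between neutral and stimulator controls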
Myeloid diff 2: induction of myeloid progenitor differentiation, primary screen, cell-based, flow cytometry, MLPCN library; ER-HoxA9 myeloid progenitors, lysozyme-GFP differentiation; calls only at 10 µM; actives 1% (n = 360,000);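 active = normalized GFP-positive differentiation at or above the plate's own cutoff, the solvent-only control mean plus 3 SD; inconclusive = no clear call, values can overlap the other calls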;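 note: cells exposed to compound for four days before flow analysis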
A number is an active result. In the library only some 5.7% were active in any assay of this set; here they are far more common.

What do the screens show for `O=C(O)c1ccc(Cl)c(S(=O)(=O)Nc2ccc(S(=O)(=O)N3CCCC3)cc2)c1`?
rCAG binder: inactive; FAS-TE inh: inactive; GRIN3A LBD mod: inactive; MPTP inh: inactive; Myeloid diff 2: inactive

What do the screens show for `Cc1cccc(C)c1NC(=O)CN(C)C(=O)c1ccc(NS(=O)(=O)c2ccc3[nH]c(=O)[nH]c3c2)cc1`?
rCAG binder: inactive; FAS-TE inh: inactive; GRIN3A LBD mod: 12.8; MPTP inh: inactive; Myeloid diff 2: inactive

How did Cc1cc(C)c2c(=O)n3c(nc2c1)C(CC(C)C)NC(=O)c1cccnc1-3 (stereo not given) do in these assays?
rCAG binder: inactive; FAS-TE inh: inactive; MPTP inh: inactive; Myeloid diff 2: inactive

Results for COc1ccc(S(=O)(=O)N(C)C[C@H]2Oc3c(NC(=O)CCC(F)(F)F)cccc3C(=O)N([C@H](C)CO)C[C@@H]2C)cc1 ?
rCAG binder: inactive; FAS-TE inh: inactive; GRIN3A LBD mod: 10; MPTP inh: inactive; Myeloid diff 2: inactive

What do the screens show for `COc1ccccc1C(CC(=O)Nc1ccc(Cl)cc1)c1ccc(OC(C)C)cc1` (stereo not given)?
rCAG binder: inactive; FAS-TE inh: inactive; GRIN3A LBD mod: 12; MPTP inh: inactive; Myeloid diff 2: inactive

What do the screens show for `COc1ccccc1C(=O)NC(=O)COC(=O)c1cnc(C)cn1`?
rCAG binder: inactive; FAS-TE inh: inactive; GRIN3A LBD mod: inactive; MPTP inh: inactive; Myeloid diff 2: inactive

How did O=[N+]([O-])c1ccc(NN=Cc2ccc(O)cc2O)nc1 do in these assays?
rCAG binder: inactive; FAS-TE inh: inactive; GRIN3A LBD mod: 27; MPTP inh: inactive; Myeloid diff 2: inconclusive

Results for COc1ccc(CN=Cc2[nH]c3ccc(Br)c(Cl)c3c2O)cc1 ?
rCAG binder: inactive; FAS-TE inh: inactive; GRIN3A LBD mod: inactive; MPTP inh: inactive; Myeloid diff 2: inactive

How did O=C1c2ccccc2C(=O)N1N(c1ccccc1)c1ccccc1 do in these assays?
rCAG binder: inactive; FAS-TE inh: inactive; GRIN3A LBD mod: 16; MPTP inh: inactive; Myeloid diff 2: inactive

How did CCc1nn2c(N)c(/C=C3\C=Nc4ccccc43)c(=O)nc2s1 do in these assays?
rCAG binder: inactive; FAS-TE inh: inactive; GRIN3A LBD mod: inactive; MPTP inh: inactive; Myeloid diff 2: inactive

What do the screens show for `CCOC(=O)C1CCN(c2ccc([N+](=O)[O-])cc2S(=O)(=O)N2CCOCC2)CC1`?
rCAG binder: inactive; FAS-TE inh: inactive; GRIN3A LBD mod: inactive; MPTP inh: inactive; Myeloid diff 2: inactive

How did CCn1c(O)c(/C=C2\C=Nc3ccccc32)sc1=Nc1ccc(C)cc1 do in these assays?
rCAG binder: inactive; FAS-TE inh: inactive; GRIN3A LBD mod: 18; MPTP inh: inactive; Myeloid diff 2: inactive

Results for Cc1ccc(NC(=O)/C=C/c2ccc3c(c2)OCO3)nc1 ?
rCAG binder: inactive; FAS-TE inh: inactive; GRIN3A LBD mod: inactive; MPTP inh: inactive; Myeloid diff 2: active

What do the screens show for `CCOC(=O)C1CCN(C(=O)Cn2ncc3c([nH]c4ccccc43)c2=O)CC1`?
rCAG binder: inactive; FAS-TE inh: inactive; GRIN3A LBD mod: 13; MPTP inh: inactive; Myeloid diff 2: inactive

Results for Cc1cc(SCC(=O)Nc2cccc(S(=O)(=O)NC3=NCCCCC3)c2)c(C)cc1Br ?
rCAG binder: inactive; FAS-TE inh: inactive; GRIN3A LBD mod: inactive; MPTP inh: inactive; Myeloid diff 2: active

What do the screens show for `Cc1cc(Br)ccc1N=C1NC(=O)CS1`?
rCAG binder: inactive; FAS-TE inh: inactive; GRIN3A LBD mod: inactive; MPTP inh: inactive; Myeloid diff 2: inactive

How did Cc1cc(NC(=O)CS(=O)(=O)c2cn(Cc3ccccc3Cl)c3ccccc23)no1 do in these assays?
rCAG binder: inactive; FAS-TE inh: inactive; GRIN3A LBD mod: inactive; MPTP inh: inactive; Myeloid diff 2: active

What do the screens show for `COC(=O)[C@]12C[C@H](CC(=O)NCCCCc3ccccc3)C(=O)N(Cc3ccccc3)C1=C[C@H](C(C)C)O[C@@H]2C1CC1`?
rCAG binder: inactive

How did Cc1ccc(S(=O)(=O)NC(=O)C2(C)CCN2C(=O)Cc2cccs2)cc1 (stereo not given) do in these assays?
rCAG binder: inactive; FAS-TE inh: inactive; MPTP inh: inactive; Myeloid diff 2: inactive

What do the screens show for `CCOc1ccc(N/C=C/C(=O)c2ccc3ccccc3c2)c([N+](=O)[O-])c1`?
FAS-TE inh: inactive; GRIN3A LBD mod: 37.2; MPTP inh: inactive; Myeloid diff 2: inactive

What do the screens show for `COC(=O)CC1=NC(=O)CS1`?
rCAG binder: inactive; FAS-TE inh: inactive; GRIN3A LBD mod: 11.0; MPTP inh: inactive; Myeloid diff 2: inactive

Results for N#Cc1nc(-c2ccc(OCc3ccc(Cl)cc3)cc2)oc1N1CCC(C(N)=O)CC1 ?
rCAG binder: inactive; FAS-TE inh: inactive; GRIN3A LBD mod: 27.7; MPTP inh: inactive; Myeloid diff 2: inactive

What do the screens show for `CSc1nc2ccc3nc(NC(=O)c4cccs4)sc3c2s1`?
rCAG binder: inactive; FAS-TE inh: inactive; GRIN3A LBD mod: 28; MPTP inh: inactive; Myeloid diff 2: inactive

How did CC(C)C(=O)Nc1ccc(Nc2ccccc2)cc1 do in these assays?
rCAG binder: inactive; FAS-TE inh: inactive; GRIN3A LBD mod: 26; MPTP inh: inactive; Myeloid diff 2: inactive

Results for Cc1ccc(CC(=O)Nc2cccnc2)cc1 ?
rCAG binder: inactive; FAS-TE inh: inactive; GRIN3A LBD mod: inactive; MPTP inh: inactive; Myeloid diff 2: inactive

Results for Clc1ccc(-c2cc(-c3nnc4sc(Cc5cccs5)nn34)[nH]n2)cc1 ?
rCAG binder: inactive

What do the screens show for `Cc1ccccc1OCC(=O)Nc1ccccc1CO`?
rCAG binder: inactive; FAS-TE inh: inactive; GRIN3A LBD mod: inactive; MPTP inh: inactive; Myeloid diff 2: inactive

Results for C[C@@H]1CN([C@H](C)CO)C(=O)c2cc(NC(=O)Nc3ccc(C(F)(F)F)cc3)ccc2O[C@H]1CN(C)Cc1ccc(Cl)c(Cl)c1 ?
rCAG binder: inactive; FAS-TE inh: inactive; GRIN3A LBD mod: 32; MPTP inh: inactive; Myeloid diff 2: inactive

Results for Cc1ccc(C)c(N2CCN(S(=O)(=O)c3ccc4c(c3)NC(=O)CC(=O)N4)CC2)c1 ?
rCAG binder: inactive; FAS-TE inh: inactive; GRIN3A LBD mod: inactive; MPTP inh: inactive; Myeloid diff 2: inactive

What do the screens show for `COc1ccc(S(=O)(=O)N2CC(C(=O)O)Oc3ccc(Cl)cc32)cc1` (stereo not given)?
rCAG binder: inactive; FAS-TE inh: inactive; GRIN3A LBD mod: inactive; MPTP inh: inactive; Myeloid diff 2: active

How did O=[N+]([O-])c1cccc(/C=C/c2nc(C=Nc3ccccc3)c(O)o2)c1 do in these assays?
rCAG binder: inactive; FAS-TE inh: inactive; GRIN3A LBD mod: 11; MPTP inh: inactive; Myeloid diff 2: inactive

How did CCCOc1ccc(-c2nn(-c3ccccc3)cc2/C=C2\SC(N)=NC2=O)cc1C do in these assays?
rCAG binder: inactive; FAS-TE inh: inactive; GRIN3A LBD mod: 16; MPTP inh: inactive; Myeloid diff 2: inactive

Results for Cc1nonc1NC(=O)CSc1nc2c(C)cccc2cc1C#N ?
rCAG binder: inactive; FAS-TE inh: inactive; GRIN3A LBD mod: inactive; MPTP inh: inactive; Myeloid diff 2: active

Results for Cc1ccc([C@H]2C[C@H](O)[C@@H](n3cc(C4CC4)nn3)CN2C(=O)c2cccs2)cc1 ?
rCAG binder: inactive; FAS-TE inh: inactive; MPTP inh: inactive; Myeloid diff 2: inactive

What do the screens show for `CC1CC(NC(=O)c2c(O)nc3sccn3c2=O)CC(C)(C)C1` (stereo not given)?
rCAG binder: inactive; FAS-TE inh: inactive; GRIN3A LBD mod: inactive; MPTP inh: inactive; Myeloid diff 2: active
